Rows were chosen to be rich in hits. Some 10% of all compounds tested hit in one or more screens of this group.
hNpr1 antagonist: Natriuretic polypeptide receptor (hNpr1) antagonism - Primary qHTS; HEK293 hNpr1 GloSensor cGMP, ANP-stimulated luminescence; AID 1347048, 2019; Potency, µM (highest dose often 46.3 µM), most hits filed as inhibitors; 76,000 tested, 1.6% active; Atrial natriuretic peptide receptor 1 (Homo sapiens), P16066; calls by dose curve; further: nearly all actives have a fitted effect of over 60% in size
Target sequence (P16066 whole entry, looked up): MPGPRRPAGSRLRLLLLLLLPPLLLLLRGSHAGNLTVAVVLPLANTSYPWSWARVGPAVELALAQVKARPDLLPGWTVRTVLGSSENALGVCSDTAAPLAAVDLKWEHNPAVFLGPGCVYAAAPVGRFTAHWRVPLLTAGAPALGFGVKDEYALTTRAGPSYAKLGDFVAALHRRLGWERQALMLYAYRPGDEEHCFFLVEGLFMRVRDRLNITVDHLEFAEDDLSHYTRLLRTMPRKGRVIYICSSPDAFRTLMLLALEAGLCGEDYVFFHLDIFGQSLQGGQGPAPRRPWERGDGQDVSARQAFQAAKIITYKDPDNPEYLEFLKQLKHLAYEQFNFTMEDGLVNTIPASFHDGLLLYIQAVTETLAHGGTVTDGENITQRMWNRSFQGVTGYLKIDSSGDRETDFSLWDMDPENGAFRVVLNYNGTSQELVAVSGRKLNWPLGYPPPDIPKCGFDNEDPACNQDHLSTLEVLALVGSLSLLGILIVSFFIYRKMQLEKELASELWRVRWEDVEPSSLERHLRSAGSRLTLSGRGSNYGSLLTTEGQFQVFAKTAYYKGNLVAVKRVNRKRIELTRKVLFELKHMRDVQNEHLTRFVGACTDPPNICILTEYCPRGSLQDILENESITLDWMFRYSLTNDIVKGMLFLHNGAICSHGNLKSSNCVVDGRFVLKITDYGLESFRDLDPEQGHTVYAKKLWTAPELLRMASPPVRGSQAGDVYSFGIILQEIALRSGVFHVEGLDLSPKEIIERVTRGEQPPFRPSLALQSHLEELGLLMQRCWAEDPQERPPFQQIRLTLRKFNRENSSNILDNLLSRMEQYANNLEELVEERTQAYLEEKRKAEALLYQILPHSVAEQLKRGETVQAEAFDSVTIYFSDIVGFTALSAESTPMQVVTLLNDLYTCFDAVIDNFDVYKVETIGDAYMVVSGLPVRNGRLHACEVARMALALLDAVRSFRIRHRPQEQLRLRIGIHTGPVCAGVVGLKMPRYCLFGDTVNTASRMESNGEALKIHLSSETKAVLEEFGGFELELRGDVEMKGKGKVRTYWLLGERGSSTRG
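HEK293 cells stably expressing human Npr1 and cGMP GloSensor pGS-40F, loaded 2 h with 2% GloSensor reagent, given compound 30 min at room temperature. Luminescence read before and 20 min after 0.1 nM hNppA.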
GPT2 inh: Primary qHTS assay for inhibitors of Glutamate pyruvate transaminase 2 (GPT2); Alanine aminotransferase 2 (Homo sapiens), Q8TD30; Recombinant GPT2, coupled pyruvate oxidase/HRP Amplex Red fluorescence; Potency, µM (top dose mostly 57.7 µM), actives largely listed as inhibitors; AID 1671188, 2021; 100,000 tested, 0.25% active; further: nearly all actives have a fitted effect of over 60% in size
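Inhibition is scored from Amplex Red fluorescence generated when pyruvate oxidase and HRP act on pyruvate released by GPT2. Reactions contain 10ng/uL enzyme, 250uM a-KG and 2mM L-alanine and run 30 min at room temperature.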
NIH3T3 tox: Cytotoxic Profiling in NIH 3T3 Cell Line of Diverse Libraries Using Quantitative High-Throughput Screening; NIH 3T3 viability, CellTiter-Glo ATP luminescence, 48-72 h; Potency, µM (top dose mostly 96.7 µM), hits mostly inhibitors; 94,000 tested, 4.3% active; AID 1345082, 2018; further: nearly all actives have a fitted effect of over 55% in size
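ATP-dependent luminescence (CellTiter-Glo) served as the viability signal for NIH 3T3 cells treated with compound for 48 or 72 hr at 37 °C.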
HEK cytotox: Cytotoxic Profiling in HEK 293 Cell Line of Diverse Libraries Using Quantitative High-Throughput Screening; HEK 293 viability, ATP luminescence (CellTiter-Glo), 48-72 h; Potency, µM (highest dose often 115 µM), hits mostly inhibitors; 94,000 tested, 6.6% active; AID 1345083, 2018; further: nearly all actives have a fitted effect of over 60% in size
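Luminescence from cellular ATP, measured with CellTiter-Glo, indicates HEK 293 viability. Cells plated at 250 cells/well are treated with compound for 48 or 72 hr at 37 degree Celsius before reagent addition.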
FLuc inh: Firefly luciferase inhibition profiling of diverse chemical library using quantitative high-throughput screening; Luciferin 4-monooxygenase (Photinus pyralis), P08659; Potency, µM (titrated, usually from 115 µM), most hits filed as inhibitors; purified P. pyralis luciferase, luminescence, biochemical; AID 1347043, 2019; 76,000 tested, 2.5% active; further: nearly all actives have a fitted effect of over 65% in size
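Luminescence read by CCD imager after adding enzyme (10nM final) to wells holding compound, titrated in qHTS. Substrates 10uM each D-luciferin and ATP; buffer 50mM Tris acetate pH 7.5, 10mM Mg acetate, Tween-20, BSA.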
A number is an active result; [ ] = remark or other dose. Unless noted, the call rests on the fitted dose curve; in most records, active means well fitted curve in the direction sought with a large enough effect; inconclusive means small, poorly fitted or top-dose-only effect, or another doubt; inactive means no such curve, though single readings can be large; an effect the other way counts as inactive or inconclusive.

How did COc1cc(=O)n2c(c1C(=O)Nc1cc(C(F)(F)F)ccc1Cl)CCCC2 do in these assays?
hNpr1 antagonist: inactive; GPT2 inh: inactive; NIH3T3 tox: inactive; HEK cytotox: inconclusive; FLuc inh: inactive

What do the screens show for `O=C1CCN(Cc2ccncc2)CCCC(C(=O)NCc2cccc(C(F)(F)F)c2)CCN1` (centres undefined)?
hNpr1 antagonist: inactive; GPT2 inh: inactive; NIH3T3 tox: inactive; HEK cytotox: inactive; FLuc inh: inactive

Results for Cc1cc(C)cc(C2(CNC(=O)C3CC4(CCNCC4)CN3)CCCC2)c1 (centres undefined) ?
hNpr1 antagonist: inactive; GPT2 inh: inactive; NIH3T3 tox: inconclusive; HEK cytotox: 79µM; FLuc inh: inactive

What do the screens show for `O=C1COc2ccc(-c3cc(F)cc(F)c3)nc2CN1Cc1ccccc1`?
hNpr1 antagonist: inactive; GPT2 inh: inactive; NIH3T3 tox: inconclusive; HEK cytotox: inconclusive; FLuc inh: inactive

Results for Cc1nc(CCC(=O)NCc2ccc3[nH]c(-c4ccccc4F)c(C)c3c2)n[nH]1 ?
hNpr1 antagonist: inactive; GPT2 inh: inactive; NIH3T3 tox: inconclusive; HEK cytotox: inconclusive; FLuc inh: 15.8µM

How did O=C(Nc1ccccc1)c1cnc2n1CCN(Cc1ccc3[nH]ccc3c1)CC2 do in these assays?
hNpr1 antagonist: inactive; GPT2 inh: inactive; NIH3T3 tox: 89µM; HEK cytotox: 100µM; FLuc inh: inactive

Results for CC(=O)N1CCCC2(C1)CN(C)c1ccc(C(=O)NCC3CC3)cc12 (centres undefined) ?
hNpr1 antagonist: inactive; GPT2 inh: inactive; NIH3T3 tox: inconclusive; HEK cytotox: inactive; FLuc inh: inactive

How did CSc1cccc(NC(=O)C2CCCN(c3cnc4nc(C)c(C)nc4c3)C2)c1 (centres undefined) do in these assays?
hNpr1 antagonist: inactive; GPT2 inh: inactive; NIH3T3 tox: inactive; HEK cytotox: inactive; FLuc inh: inactive

How did COc1cccc(N2CCN(c3nc(C(=O)NCc4ccco4)cs3)CC2)c1 do in these assays?
hNpr1 antagonist: inactive; GPT2 inh: inactive; NIH3T3 tox: inconclusive; HEK cytotox: 44.7µM; FLuc inh: inactive

What do the screens show for `O=C(C1CCCC1)N1CC2(CCN(Cc3cccnc3)C2)Cc2ccccc21` (centres undefined)?
GPT2 inh: inconclusive; NIH3T3 tox: inconclusive; HEK cytotox: 45µM

Results for COCCNC[C@@H]1C=C(C)[C@H](Cc2nnc(-c3ccc(OC)cc3)o2)C[C@H]1C(C)C ?
hNpr1 antagonist: inactive; GPT2 inh: inconclusive; NIH3T3 tox: 28µM; HEK cytotox: 28µM; FLuc inh: inactive

Results for CCCCc1ccc(NC(=O)CN2C(=O)NC(c3ccccc3OCC)C3=C2COC3=O)cc1 (centres undefined) ?
hNpr1 antagonist: inactive; GPT2 inh: inactive; NIH3T3 tox: 32µM; HEK cytotox: 32µM; FLuc inh: inactive

How did Cc1ccccc1C(=O)N1CCC(N2C(=O)c3c(c(C)nn3-c3ccccc3)C2C(C)C)CC1 (centres undefined) do in these assays?
NIH3T3 tox: inconclusive; HEK cytotox: 40µM

How did O=C(C1CCCC1)N1CC2(CCN(C3CCCCC3)CC2)Cc2ccccc21 do in these assays?
GPT2 inh: inactive; NIH3T3 tox: inconclusive; HEK cytotox: inconclusive

Results for O=C(NCc1ccccc1)c1cnc2n1CCN(Cc1cccs1)CC2 ?
hNpr1 antagonist: inactive; GPT2 inh: inactive; NIH3T3 tox: 32µM; HEK cytotox: inconclusive; FLuc inh: inactive

How did CNC(=O)c1noc([C@@H]2CC(F)(F)CN2C(=O)CCOC)n1 do in these assays?
hNpr1 antagonist: inactive; GPT2 inh: inactive; NIH3T3 tox: inactive; HEK cytotox: inactive; FLuc inh: inactive

What do the screens show for `COCCc1noc(-c2ccccc2OC2CN(C(=O)Cc3cccc(C)c3)C2)n1`?
hNpr1 antagonist: inactive; GPT2 inh: inactive; NIH3T3 tox: inactive; HEK cytotox: inconclusive; FLuc inh: inactive

How did O=C(c1ccc2[nH]ccc2c1)N1CCN(C(=O)c2nnn3c2COC(c2ccccc2)C3)CC1 (centres undefined) do in these assays?
hNpr1 antagonist: inactive; GPT2 inh: inactive; NIH3T3 tox: inactive; HEK cytotox: 79µM; FLuc inh: inactive

How did O=C(Cc1ccccn1)NC1CCCN(Cc2ccc(-c3cncnc3)cc2)C1 (centres undefined) do in these assays?
GPT2 inh: inactive; NIH3T3 tox: inactive; HEK cytotox: inactive

What do the screens show for `COCCOC1CCN(C(=O)c2ccc3cc[nH]c3c2)CC1`?
hNpr1 antagonist: inactive; GPT2 inh: inactive; NIH3T3 tox: inactive; HEK cytotox: inactive; FLuc inh: inactive

How did Cc1cc(NC(=O)Cn2c(-c3cccc(Cl)c3)nc(C)c(CCO)c2=O)no1 do in these assays?
hNpr1 antagonist: inactive; GPT2 inh: inactive; NIH3T3 tox: inconclusive; HEK cytotox: inconclusive; FLuc inh: inactive

What do the screens show for `O=C(NCc1cccs1)C1CCCN(Cc2cccc(-c3cccs3)c2)C1` (centres undefined)?
GPT2 inh: inactive; NIH3T3 tox: 39.8µM; HEK cytotox: 44.7µM

Results for CCc1ccc(CN2CCCC(CO)(Cc3ccc(F)cc3F)C2)cc1 (centres undefined) ?
hNpr1 antagonist: inactive; GPT2 inh: inactive; NIH3T3 tox: 79µM; HEK cytotox: inconclusive; FLuc inh: inactive

How did CCCN(C)C(=O)c1csc(N2CCN(c3cccc(Cl)c3)CC2)n1 do in these assays?
hNpr1 antagonist: inconclusive; GPT2 inh: inconclusive; NIH3T3 tox: inconclusive; HEK cytotox: 31.6µM; FLuc inh: inactive

Results for CC1CCN(CC2CCCN(C(=O)CC3CCCC3)CC2)CC1 (centres undefined) ?
hNpr1 antagonist: inactive; GPT2 inh: inactive; NIH3T3 tox: inactive; HEK cytotox: inconclusive; FLuc inh: inactive

How did CS(=O)(=O)N1Cc2ccccc2CC2(CCN(CC3CCNC3)C2)C1 (centres undefined) do in these assays?
GPT2 inh: inactive; NIH3T3 tox: inactive; HEK cytotox: inactive

How did O=S(=O)(NCC1(COc2ccc(C(F)(F)F)cn2)C[C@@H](O)[C@@H](O)C1)c1ccc(Cl)cc1 (some centres undefined) do in these assays?
hNpr1 antagonist: inactive; GPT2 inh: inactive; NIH3T3 tox: inconclusive; HEK cytotox: inactive; FLuc inh: inactive

What do the screens show for `COc1ccc2nc(C[C@@H]3C[C@@H](C(C)C)[C@H](CNC(=O)[C@@H]4CCCC[C@@H]4C(=O)O)C=C3C)[nH]c2c1`?
hNpr1 antagonist: inactive; GPT2 inh: inactive; NIH3T3 tox: inactive; HEK cytotox: inactive; FLuc inh: inactive

Results for Cc1noc(-c2ccc(-c3ccc(CC(=O)O)cc3)cc2)c1NC(=O)O[C@H](C)c1ccccc1 ?
GPT2 inh: inactive

From PubChem BioAssay
